Test results: ChEMBL document CHEMBL1961873, “Compounds: GSK PKIS; Assays: Nanosyn kinase panel” (2012)

Experiments:
[1] = target: T1, Mitogen-activated protein kinase 12 (Homo sapiens) (UniProt P53778); conditions: at 1 µM;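 also: values are averaged p38gamma kinase inhibition readings, compounds tested at 1 µM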
T1 sequence (whole entry): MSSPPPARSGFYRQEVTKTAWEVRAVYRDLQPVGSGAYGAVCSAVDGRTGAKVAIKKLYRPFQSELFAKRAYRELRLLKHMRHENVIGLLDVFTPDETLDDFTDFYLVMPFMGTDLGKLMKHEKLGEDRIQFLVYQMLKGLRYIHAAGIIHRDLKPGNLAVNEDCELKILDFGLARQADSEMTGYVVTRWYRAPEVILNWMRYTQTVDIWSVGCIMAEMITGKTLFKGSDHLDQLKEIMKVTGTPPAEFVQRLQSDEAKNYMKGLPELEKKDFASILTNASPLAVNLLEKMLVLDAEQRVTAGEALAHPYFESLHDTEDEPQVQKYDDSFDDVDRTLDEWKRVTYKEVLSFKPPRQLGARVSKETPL

[2] = target: SRSF protein kinase 1 (Homo sapiens) (UniProt Q96SB4); conditions: at 0.1 µM
[3] = target: SRSF protein kinase 1 (Homo sapiens) (UniProt Q96SB4); conditions: at 1 µM
[4] = target: Phosphatidylinositol 4,5-bisphosphate 3-kinase catalytic subunit alpha isoform (Homo sapiens) (UniProt P42336); conditions: at 0.1 µM
[5] = target: Phosphatidylinositol 4,5-bisphosphate 3-kinase catalytic subunit alpha isoform (Homo sapiens) (UniProt P42336); conditions: at 1 µM
[6] = target: T2, Phosphatidylinositol 4,5-bisphosphate 3-kinase catalytic subunit delta isoform (Homo sapiens) (UniProt O00329); conditions: at 0.1 µM
T2 sequence (whole entry): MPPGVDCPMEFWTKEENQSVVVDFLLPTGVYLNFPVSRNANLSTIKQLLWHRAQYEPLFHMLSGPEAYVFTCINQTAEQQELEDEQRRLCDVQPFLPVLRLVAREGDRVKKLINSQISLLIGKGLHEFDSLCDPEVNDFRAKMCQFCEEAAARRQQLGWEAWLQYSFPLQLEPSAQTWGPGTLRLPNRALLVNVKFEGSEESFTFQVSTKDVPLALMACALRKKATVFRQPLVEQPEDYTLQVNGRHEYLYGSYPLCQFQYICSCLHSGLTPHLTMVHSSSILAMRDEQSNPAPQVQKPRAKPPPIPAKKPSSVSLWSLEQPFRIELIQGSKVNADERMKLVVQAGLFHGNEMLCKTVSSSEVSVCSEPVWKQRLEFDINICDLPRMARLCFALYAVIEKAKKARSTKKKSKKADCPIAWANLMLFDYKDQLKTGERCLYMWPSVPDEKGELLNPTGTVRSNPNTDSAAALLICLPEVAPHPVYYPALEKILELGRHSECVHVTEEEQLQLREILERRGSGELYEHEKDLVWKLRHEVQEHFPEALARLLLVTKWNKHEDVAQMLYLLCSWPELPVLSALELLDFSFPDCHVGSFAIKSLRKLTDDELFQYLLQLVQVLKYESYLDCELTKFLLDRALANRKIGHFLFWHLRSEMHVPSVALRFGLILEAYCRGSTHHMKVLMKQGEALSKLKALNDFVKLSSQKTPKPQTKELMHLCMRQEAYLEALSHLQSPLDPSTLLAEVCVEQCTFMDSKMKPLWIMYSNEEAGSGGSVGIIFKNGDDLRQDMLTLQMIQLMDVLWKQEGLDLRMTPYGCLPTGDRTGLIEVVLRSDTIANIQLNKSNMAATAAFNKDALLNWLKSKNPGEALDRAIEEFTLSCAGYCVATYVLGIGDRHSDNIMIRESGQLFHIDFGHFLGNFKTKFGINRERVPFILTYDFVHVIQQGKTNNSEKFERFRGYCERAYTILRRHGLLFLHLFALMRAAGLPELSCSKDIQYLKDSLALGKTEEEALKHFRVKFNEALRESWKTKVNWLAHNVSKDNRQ

[7] = target: T2, Phosphatidylinositol 4,5-bisphosphate 3-kinase catalytic subunit delta isoform (Homo sapiens); conditions: at 1 µM
[8] = target: Phosphatidylinositol 4-kinase beta (Homo sapiens) (UniProt Q9UBF8); conditions: at 0.1 µM
[9] = target: Phosphatidylinositol 4-kinase beta (Homo sapiens) (UniProt Q9UBF8); conditions: at 1 µM
[10] = target: Sphingosine kinase 1 (Homo sapiens) (UniProt Q9NYA1); conditions: at 0.1 µM
[11] = target: Sphingosine kinase 1 (Homo sapiens) (UniProt Q9NYA1); conditions: at 1 µM
[12] = target: T3, Sphingosine kinase 2 (Homo sapiens) (UniProt Q9NRA0); conditions: at 0.1 µM
T3 sequence (whole entry): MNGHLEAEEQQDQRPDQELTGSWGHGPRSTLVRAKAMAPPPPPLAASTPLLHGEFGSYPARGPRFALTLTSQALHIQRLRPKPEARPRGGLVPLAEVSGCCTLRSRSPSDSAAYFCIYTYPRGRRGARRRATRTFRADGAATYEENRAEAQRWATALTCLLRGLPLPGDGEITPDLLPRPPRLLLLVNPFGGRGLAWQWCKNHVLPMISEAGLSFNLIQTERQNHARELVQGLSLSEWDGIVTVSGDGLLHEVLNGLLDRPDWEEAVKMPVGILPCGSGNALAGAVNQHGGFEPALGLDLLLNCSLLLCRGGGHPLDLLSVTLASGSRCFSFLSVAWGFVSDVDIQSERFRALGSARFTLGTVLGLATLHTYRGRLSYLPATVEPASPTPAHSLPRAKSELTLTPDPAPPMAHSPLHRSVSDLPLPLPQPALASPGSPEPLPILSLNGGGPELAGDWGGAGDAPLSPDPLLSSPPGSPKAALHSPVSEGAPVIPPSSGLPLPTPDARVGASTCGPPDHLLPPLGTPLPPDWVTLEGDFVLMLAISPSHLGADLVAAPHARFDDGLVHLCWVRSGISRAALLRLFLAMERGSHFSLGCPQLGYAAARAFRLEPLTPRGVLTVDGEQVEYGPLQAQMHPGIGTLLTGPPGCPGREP

[13] = target: T3, Sphingosine kinase 2 (Homo sapiens); conditions: at 1 µM
[14] = target: Casein kinase II subunit alpha (Homo sapiens) (UniProt P68400); conditions: at 0.1 µM
[15] = target: Casein kinase II subunit alpha (Homo sapiens) (UniProt P68400); conditions: at 1 µM
[16] = target: T4, Inhibitor of nuclear factor kappa-B kinase subunit alpha (Homo sapiens) (UniProt O15111); conditions: at 0.1 µM
T4 sequence (whole entry): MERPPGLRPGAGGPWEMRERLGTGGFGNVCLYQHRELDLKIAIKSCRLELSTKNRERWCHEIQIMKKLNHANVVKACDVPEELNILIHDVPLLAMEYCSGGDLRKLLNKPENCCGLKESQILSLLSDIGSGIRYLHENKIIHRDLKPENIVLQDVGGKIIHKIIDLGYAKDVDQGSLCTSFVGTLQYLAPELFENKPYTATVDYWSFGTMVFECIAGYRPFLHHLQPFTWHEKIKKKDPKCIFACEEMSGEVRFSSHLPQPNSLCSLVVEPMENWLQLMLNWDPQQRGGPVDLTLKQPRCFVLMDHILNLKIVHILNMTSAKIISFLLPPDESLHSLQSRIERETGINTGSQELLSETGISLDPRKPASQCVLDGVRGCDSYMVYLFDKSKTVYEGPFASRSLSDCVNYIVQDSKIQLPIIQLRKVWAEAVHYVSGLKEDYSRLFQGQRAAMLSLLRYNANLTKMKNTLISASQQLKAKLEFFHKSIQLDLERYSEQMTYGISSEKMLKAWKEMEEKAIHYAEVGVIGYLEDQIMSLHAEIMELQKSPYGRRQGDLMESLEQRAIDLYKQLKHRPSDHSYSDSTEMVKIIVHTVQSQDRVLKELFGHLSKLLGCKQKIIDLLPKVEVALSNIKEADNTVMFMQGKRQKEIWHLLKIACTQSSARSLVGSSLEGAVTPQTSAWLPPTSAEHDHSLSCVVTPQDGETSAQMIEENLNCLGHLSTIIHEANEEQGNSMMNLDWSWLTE

[17] = target: T4, Inhibitor of nuclear factor kappa-B kinase subunit alpha (Homo sapiens); conditions: at 1 µM
[18] = target: T5, Inhibitor of nuclear factor kappa-B kinase subunit beta (Homo sapiens) (UniProt O14920); conditions: at 0.1 µM
T5 sequence (whole entry): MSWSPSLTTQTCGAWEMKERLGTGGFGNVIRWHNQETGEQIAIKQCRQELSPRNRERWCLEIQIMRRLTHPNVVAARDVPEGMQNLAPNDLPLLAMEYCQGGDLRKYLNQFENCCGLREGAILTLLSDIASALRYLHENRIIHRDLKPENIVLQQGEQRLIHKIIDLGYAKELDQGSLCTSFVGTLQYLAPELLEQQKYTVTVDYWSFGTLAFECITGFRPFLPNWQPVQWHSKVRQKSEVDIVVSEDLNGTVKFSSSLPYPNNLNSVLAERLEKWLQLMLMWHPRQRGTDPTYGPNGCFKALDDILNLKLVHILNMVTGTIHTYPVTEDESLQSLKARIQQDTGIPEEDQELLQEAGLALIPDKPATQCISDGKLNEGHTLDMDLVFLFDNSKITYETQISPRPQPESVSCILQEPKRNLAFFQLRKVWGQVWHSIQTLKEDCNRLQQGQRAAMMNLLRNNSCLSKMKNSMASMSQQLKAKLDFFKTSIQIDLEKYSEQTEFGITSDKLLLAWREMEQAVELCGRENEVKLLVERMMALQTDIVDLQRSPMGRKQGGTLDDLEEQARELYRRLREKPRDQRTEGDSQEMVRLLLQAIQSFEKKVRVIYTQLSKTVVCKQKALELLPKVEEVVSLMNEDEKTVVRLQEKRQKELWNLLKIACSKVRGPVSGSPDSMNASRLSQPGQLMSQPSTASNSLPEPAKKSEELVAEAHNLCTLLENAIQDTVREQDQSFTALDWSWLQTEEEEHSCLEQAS

[19] = target: T5, Inhibitor of nuclear factor kappa-B kinase subunit beta (Homo sapiens); conditions: at 1 µM
[20] = target: T6, Inhibitor of nuclear factor kappa-B kinase subunit epsilon (Homo sapiens) (UniProt Q14164); conditions: at 0.1 µM;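 also: mean inhibition of IKKε reported, from the GSK PKIS dataset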
T6 sequence (whole entry): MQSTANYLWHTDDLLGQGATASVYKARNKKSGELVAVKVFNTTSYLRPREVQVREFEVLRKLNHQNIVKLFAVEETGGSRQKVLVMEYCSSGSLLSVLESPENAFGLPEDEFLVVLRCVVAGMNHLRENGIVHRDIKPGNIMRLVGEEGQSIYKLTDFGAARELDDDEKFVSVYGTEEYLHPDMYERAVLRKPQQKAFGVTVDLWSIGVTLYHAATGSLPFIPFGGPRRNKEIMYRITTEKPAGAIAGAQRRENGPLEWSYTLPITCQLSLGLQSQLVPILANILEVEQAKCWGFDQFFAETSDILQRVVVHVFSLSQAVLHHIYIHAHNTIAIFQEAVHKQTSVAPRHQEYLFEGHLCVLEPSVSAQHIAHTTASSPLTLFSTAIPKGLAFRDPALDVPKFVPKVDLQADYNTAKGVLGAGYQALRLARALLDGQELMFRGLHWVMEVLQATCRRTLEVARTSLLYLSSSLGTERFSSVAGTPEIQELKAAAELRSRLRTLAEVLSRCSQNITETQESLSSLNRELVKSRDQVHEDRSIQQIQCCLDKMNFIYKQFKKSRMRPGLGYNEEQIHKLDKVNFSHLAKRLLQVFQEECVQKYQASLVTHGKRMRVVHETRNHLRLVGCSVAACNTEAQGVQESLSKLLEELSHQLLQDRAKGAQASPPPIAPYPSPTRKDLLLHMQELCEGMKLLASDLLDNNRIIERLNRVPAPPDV

Chain of Phosphatidylinositol 4-kinase beta (Homo sapiens) (Q9UBF8 2-816 limits assumed): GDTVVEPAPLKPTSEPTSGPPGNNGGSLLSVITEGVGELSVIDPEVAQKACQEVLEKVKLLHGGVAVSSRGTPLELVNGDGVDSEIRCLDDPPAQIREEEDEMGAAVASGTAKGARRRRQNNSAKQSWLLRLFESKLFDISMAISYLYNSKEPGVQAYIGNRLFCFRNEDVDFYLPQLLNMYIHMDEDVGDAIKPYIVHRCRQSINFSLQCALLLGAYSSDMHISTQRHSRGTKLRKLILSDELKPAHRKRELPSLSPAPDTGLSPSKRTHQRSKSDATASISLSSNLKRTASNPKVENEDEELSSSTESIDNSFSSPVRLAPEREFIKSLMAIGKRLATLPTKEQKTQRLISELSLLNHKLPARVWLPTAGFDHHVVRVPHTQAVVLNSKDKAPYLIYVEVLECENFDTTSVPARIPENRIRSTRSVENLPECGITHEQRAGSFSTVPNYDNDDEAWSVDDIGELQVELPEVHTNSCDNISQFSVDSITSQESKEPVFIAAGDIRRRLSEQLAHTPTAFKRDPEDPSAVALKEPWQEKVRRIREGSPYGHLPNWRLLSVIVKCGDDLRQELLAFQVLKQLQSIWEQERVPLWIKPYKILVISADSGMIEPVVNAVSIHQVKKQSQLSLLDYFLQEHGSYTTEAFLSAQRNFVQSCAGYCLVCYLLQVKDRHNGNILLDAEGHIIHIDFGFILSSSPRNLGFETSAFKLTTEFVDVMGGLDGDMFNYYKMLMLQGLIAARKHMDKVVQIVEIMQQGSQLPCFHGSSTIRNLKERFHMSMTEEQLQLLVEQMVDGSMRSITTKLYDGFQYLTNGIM
Chain of Casein kinase II subunit alpha (Homo sapiens) (P68400 whole entry, looked up): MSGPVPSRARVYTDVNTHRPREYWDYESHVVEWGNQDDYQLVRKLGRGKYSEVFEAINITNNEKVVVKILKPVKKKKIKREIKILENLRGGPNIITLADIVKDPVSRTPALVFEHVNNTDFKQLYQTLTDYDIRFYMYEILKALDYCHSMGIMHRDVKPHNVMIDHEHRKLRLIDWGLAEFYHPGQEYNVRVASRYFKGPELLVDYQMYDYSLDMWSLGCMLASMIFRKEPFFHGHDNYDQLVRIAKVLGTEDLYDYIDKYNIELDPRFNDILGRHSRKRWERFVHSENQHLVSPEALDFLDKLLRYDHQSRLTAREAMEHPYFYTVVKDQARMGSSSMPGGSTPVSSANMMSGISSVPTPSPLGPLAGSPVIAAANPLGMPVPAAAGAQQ
Chain of Phosphatidylinositol 4,5-bisphosphate 3-kinase catalytic subunit alpha isoform (Homo sapiens) (P42336 whole entry, canonical isoform): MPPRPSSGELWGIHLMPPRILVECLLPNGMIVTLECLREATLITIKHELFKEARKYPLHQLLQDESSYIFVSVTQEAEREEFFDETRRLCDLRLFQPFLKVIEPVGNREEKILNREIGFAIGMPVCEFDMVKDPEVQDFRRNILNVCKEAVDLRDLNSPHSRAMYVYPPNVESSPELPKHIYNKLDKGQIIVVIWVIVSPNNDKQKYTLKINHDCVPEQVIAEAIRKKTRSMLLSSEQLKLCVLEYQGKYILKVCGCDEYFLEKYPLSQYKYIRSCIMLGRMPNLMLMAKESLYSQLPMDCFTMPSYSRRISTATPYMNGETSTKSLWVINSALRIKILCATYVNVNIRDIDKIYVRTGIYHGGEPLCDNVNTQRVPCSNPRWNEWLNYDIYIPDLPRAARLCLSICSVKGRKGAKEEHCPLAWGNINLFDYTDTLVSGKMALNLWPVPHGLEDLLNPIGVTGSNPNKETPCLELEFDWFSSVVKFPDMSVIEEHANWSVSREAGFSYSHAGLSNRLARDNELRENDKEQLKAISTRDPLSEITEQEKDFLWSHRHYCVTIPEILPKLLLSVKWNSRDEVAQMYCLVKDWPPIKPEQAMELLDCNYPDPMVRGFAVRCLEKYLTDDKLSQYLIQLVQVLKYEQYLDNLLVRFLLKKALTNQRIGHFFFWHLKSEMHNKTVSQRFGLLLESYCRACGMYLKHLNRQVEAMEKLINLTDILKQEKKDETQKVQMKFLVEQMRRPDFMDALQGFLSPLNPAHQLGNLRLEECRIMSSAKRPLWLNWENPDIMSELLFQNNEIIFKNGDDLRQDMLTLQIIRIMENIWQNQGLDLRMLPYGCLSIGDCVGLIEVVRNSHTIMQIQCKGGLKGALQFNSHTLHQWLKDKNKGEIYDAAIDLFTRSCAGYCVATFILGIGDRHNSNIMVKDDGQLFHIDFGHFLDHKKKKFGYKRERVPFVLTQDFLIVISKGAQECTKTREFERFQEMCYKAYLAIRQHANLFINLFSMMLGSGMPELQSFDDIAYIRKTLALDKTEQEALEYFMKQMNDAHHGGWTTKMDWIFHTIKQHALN
Chain of Sphingosine kinase 1 (Homo sapiens) (Q9NYA1 whole entry): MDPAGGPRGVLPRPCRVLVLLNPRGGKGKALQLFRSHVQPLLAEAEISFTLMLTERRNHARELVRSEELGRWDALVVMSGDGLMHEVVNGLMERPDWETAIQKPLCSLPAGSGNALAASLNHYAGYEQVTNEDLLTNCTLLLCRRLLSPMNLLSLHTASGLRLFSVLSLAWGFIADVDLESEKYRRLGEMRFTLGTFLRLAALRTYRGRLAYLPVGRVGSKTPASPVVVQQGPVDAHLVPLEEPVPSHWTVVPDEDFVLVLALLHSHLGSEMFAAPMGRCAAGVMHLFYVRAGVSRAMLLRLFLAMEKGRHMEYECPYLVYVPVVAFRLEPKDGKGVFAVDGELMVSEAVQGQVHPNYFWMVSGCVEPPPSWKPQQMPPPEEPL
Chain of SRSF protein kinase 1 (Homo sapiens) (Q96SB4 whole entry, canonical isoform): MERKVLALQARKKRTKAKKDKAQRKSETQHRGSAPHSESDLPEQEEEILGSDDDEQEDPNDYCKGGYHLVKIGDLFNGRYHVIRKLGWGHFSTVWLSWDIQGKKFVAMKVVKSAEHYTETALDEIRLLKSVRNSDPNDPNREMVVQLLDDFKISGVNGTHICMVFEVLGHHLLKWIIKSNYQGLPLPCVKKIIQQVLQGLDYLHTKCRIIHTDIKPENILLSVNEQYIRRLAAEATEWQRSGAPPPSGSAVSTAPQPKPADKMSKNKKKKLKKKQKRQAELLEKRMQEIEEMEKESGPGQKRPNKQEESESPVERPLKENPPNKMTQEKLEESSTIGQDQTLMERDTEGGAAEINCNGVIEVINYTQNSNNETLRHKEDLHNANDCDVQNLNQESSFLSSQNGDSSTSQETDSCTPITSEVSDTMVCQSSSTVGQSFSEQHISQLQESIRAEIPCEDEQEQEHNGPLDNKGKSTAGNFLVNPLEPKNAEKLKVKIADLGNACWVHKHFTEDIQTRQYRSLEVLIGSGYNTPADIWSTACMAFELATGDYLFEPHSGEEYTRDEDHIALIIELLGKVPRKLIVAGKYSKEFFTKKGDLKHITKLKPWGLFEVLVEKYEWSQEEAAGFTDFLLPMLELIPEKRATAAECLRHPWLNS

Structure (SMILES) | inhibition [1] | inhibition [2] | inhibition [3] | inhibition [4] | inhibition [5] | inhibition [6] | inhibition [7] | inhibition [8] | inhibition [9] | inhibition [10] | inhibition [11] | inhibition [12] | inhibition [13] | inhibition [14] | inhibition [15] | inhibition [16] | inhibition [17] | inhibition [18] | inhibition [19] | inhibition [20]
COc1ccc2c(-c3ccnc(Nc4cccc(OC(F)(F)F)c4)n3)cnn2n1 | 2.47% | -0.39% | 3.84% | 2.57% | 6.99% | 0.71% | 5.67% | 0.16% | 2.84% | 0% | -1.74% | 1.81% | -2.35% | 4% | 20% | 4.59% | 7.22% | 3.15% | 6.88% | 9.38%
O=C(O[C@H]1CN[C@H](C#Cc2cc3ncnc(Nc4ccc(Cc5ccccc5)cc4)c3s2)C1)N1CCOCC1 | 1.72% | -2.56% | -2.4% | 3.61% | 11.2% | 1.42% | 8.98% | 0.59% | -0.78% | 0.79% | -1.06% | -1.12% | -1.6% | 6.95% | 1.52% | 6.44% | 1.74% | 4% | 0.81% | 3.09%
COc1cc2ncn(-c3cc(OCc4ccccc4C(F)(F)F)c(C(=O)N(C)C)s3)c2cc1OC | 0.94% | -1.25% | -2.46% | 0.78% | 1.16% | 0.51% | 2.3% | 2.07% | 0.96% | 2.3% | -3.72% | 0.13% | -2.18% | -0.24% | 2.74% | 5.36% | 2.95% | -0.51% | 0.42% | 0.86%
CCc1nn2ncccc2c1-c1ccnc(NC2CC2)n1 | 3.05% | -1.37% | -0.37% | 1.28% | 1.26% | 0.07% | 0.87% | 5.11% | 8.09% | -2.72% | 0.9% | 0% | 0.3% | 1.46% | 4.59% | 3.61% | 6.96% | 4.78% | 3.76% | 4.47%
Cc1ccc2c(-c3ccnc(Nc4ccccc4)n3)c(-c3ccc(F)cc3)nn2n1 | 2.32% | -1.57% | -2.42% | 2.88% | 0.97% | 2.44% | 4.54% | 2.52% | 1.56% | 0% | 1.05% | -1.64% | 0% | 1.08% | -2.67% | 5% | 0.7% | 4.32% | 1.74% | 1.25%
COc1cc2c(cc1Nc1nc(Nc3ccsc3C(N)=O)c3cc[nH]c3n1)N(C(=O)CN(C)C)CCC2(C)C | 4.23% | -1.82% | 15.8% | 4.65% | 5.27% | 2.82% | 13.9% | -0.32% | -1.38% | 3.22% | 1.56% | -0.3% | -2.8% | 39.4% | 75.3% | 5.27% | 0.27% | 8.68% | 6.07% | 10.8%
